Laboratory results published in PubChem BioAssay AID1259421 (Broad Institute, 2018).
Where “and” joins values, the source holds several entries; their conditions need not be identical. Identical values can stand only once. In all, about 6,400 compounds went through this assay and about 610 (9.5%) were called active. Rule as the data show it: active = activity change below about -70%; inconclusive = no clear call, values can overlap the other calls; inactive = above that. This excerpt belongs to a sample that is enriched for actives. Where a structure was tested more than once in an assay, its records may differ in their call. Where a SMILES comes first, the peptide text is derived from it.

Assay: Toxoplasma gondii ME49Luc growth in HeLa cells, luciferase, no IFN-y, primary screen (AID 1259421)
Conditions: T. gondii ME49Luc in HeLa, 72 h, stronger effect = lower value, concentration not given here

Structure (SMILES) | activity change, negative = inhibition
COc1cc(NS(C)(=O)=O)ccc1Nc1c2ccccc2nc2ccccc12 | -35.3% (inactive) and -53.5% (inactive)
O=C1Cc2c([nH]c3ccc([N+](=O)[O-])cc23)-c2ccccc2N1 | -78% (active)
C[N+]1(C)C2CC[C@H]1CC(OC(=O)C(O)c1ccccc1)C2 (some centres undefined) | 10.1% (inactive)
COc1ccc2nc(S(=O)Cc3ncc(C)c(OC)c3C)[nH]c2c1 (centres undefined) | 29.5% (inactive) and 32.8% (inactive) and 15.1% (inactive)
Cn1cc(C2=C(c3cn(CCCSC(=N)N)c4ccccc34)C(=O)NC2=O)c2ccccc21 | -58% (inactive) and -88.3% (active)
COc1ccc2[nH]c(S(=O)Cc3ncc(C)c(OC)c3C)nc2n1 (centres undefined) | 29.4% (inactive) and 28.4% (inactive)
CC(=O)NCCC(=O)N[C@@H](Cc1cnc[nH]1)C(=O)O | 3.95% (inactive)
C1CCN2C[C@@H]3C[C@H](CN4CCCC[C@@H]34)[C@H]2C1 | 13.5% (inactive)
CN(CCc1ccc(Cl)c(Cl)c1)CC(O)COc1ccc(NS(C)(=O)=O)cc1 (centres undefined) | -4.31% (inactive) and -8.47% (inactive)
CSC1SCC2C(=O)N(C)C(C(C)C)C(=O)OCC(NC(=O)c3cnc4ccccc4n3)C(=O)NC(C)C(=O)N(C)C1C(=O)N(C)C(C(C)C)C(=O)OCC(NC(=O)c1cnc3ccccc3n1)C(=O)NC(C)C(=O)N2C (centres undefined) | -84.4% (active)
C=CCNC1=C2C[C@@H](C)C[C@H](OC)[C@H](O)[C@@H](C)/C=C(\C)[C@H](OC(N)=O)[C@@H](OC)/C=C\C=C(/C)C(=O)NC(=CC1=O)C2=O | -56% (inactive)
COc1ccc(C(=O)c2ccc(O)cc2)c(O)c1O | -0.363% (inactive)
CC(C)(Oc1ccc(Cl)cc1)C(=O)N1CSCC1C(=O)O (centres undefined) | 19% (inactive)
Cc1cc(/C(=C\Nc2ccc(Cl)cc2)C(=O)Nc2ccc(Cl)cc2)on1 | 18.7% (inactive)
CCNC(=O)[C@H]1O[C@@H](n2cnc3c(N)nc(NCCc4ccc(CCC(=O)O)cc4)nc32)[C@@H](O)[C@@H]1O | 9.76% (inactive)
CC/C(=C(/c1ccccc1)c1ccc(OCCN(C)C)cc1)c1ccccc1 | -72.4% (active)
NCC(=O)N1C[C@H](NC(=O)c2ccccc2)C[C@H]1C(=O)O | 17.6% (inactive)
CCC[C@@H](NC(=O)N1C(=O)C(CC)(CC)[C@@H]1Oc1ccc(C(=O)N2CCN(C)CC2)cc1)c1ccc2c(c1)OCO2 | 4.37% (inactive)
O=S(=O)(O)C(F)(F)F.O=S(=O)(O)C(F)(F)F.O=S(=O)(O)C(F)(F)F.[Bi] | 11% (inactive)
COC(=O)c1cc(OC)c2c(c1-c1c(C(=O)OC)cc(OC)c3c1OCO3)OCO2 | 11.4% (inactive)
CC(C)=CCC/C(C)=C/C=C/C(C)=C/C=C/C(C)=C/C=C/C=C(C)/C=C/C=C(C)/C=C/C=C(\C)CCC=C(C)C | -16.2% (inactive)
CC[C@H](CO)Nc1nc(Nc2cccc(-c3ccccn3)c2)c2ncn(C(C)C)c2n1 | -72.2% (active)
COc1c/c(=C2\C=c3ccccc3=N2)[nH]/c1=C\c1[nH]c(C)cc1C | -83.5% (active)

Structure (SMILES) | activity change, negative = inhibition
COc1cc(N2CCC(N3CCN(C)CC3)CC2)ccc1Nc1ncnc(Nc2ccccc2S(=O)(=O)C(C)C)n1 | -35.3% (inactive)
COc1c(C)c2c(c(O)c1C/C=C(/C)CCC(=O)O)C(=O)OC2 | -79.6% (active)
CC(C)c1cc(-c2n[nH]c(=O)n2-c2ccc3c(ccn3C)c2)c(O)cc1O | -82.8% (active)
C#C[C@]1(O)CCC2C3CCC4=CC(=O)CCC4C3C(=C)CC21CC (some centres undefined) | 16.2% (inactive)
CCCCN(CCCC)CCC(O)c1cc2c(Cl)cc(Cl)cc2c2cc(C(F)(F)F)ccc12 (centres undefined) | -83% (active)
CCC(C)(C)C(=O)O | 9.3% (inactive)
CC1(C)S[C@H]2[C@@H](NC(=O)[C@@H](NC(=O)N3CCN(S(C)(=O)=O)C3=O)c3ccccc3)C(=O)N2[C@@H]1C(=O)O | 5.45% (inactive)
COc1cc(Br)c(S(=O)(=O)Nc2ccc(Cl)c(O[C@@H]3CCN(C)C3)c2)cc1OC | 5.97% (inactive)
CCOc1cc2ncc(C#N)c(Nc3ccc(OCc4ccccn4)c(Cl)c3)c2cc1NC(=O)/C=C/CN(C)C | -78.7% (active)
CCc1c(Cl)c(O)c(Cl)c(O)c1C(=O)O[C@H]1[C@H](O)[C@H](OC)[C@H](OCC2=C/C=C/C[C@H](O)/C(C)=C\[C@H](CC)[C@H](O[C@@H]3OC(C)(C)[C@@H](OC(=O)C(C)C)[C@H](O)[C@H]3O)/C(C)=C\C(C)=C\C[C@H]([C@@H](C)O)OC2=O)O[C@@H]1C | 16.6% (inactive)
O=C(O)Cc1nn(Cc2nc3cc(C(F)(F)F)ccc3s2)c(=O)c2ccccc12 | 19.5% (inactive)
CC(N)(C(=O)O)c1ccc(-c2nn[nH]n2)cc1 (centres undefined) | 3.49% (inactive)
COc1ccc(CCCn2ncc3c2nc(N)n2nc(-c4ccco4)nc32)cc1 | -11.7% (inactive)
O=C1C(c2c(O)[nH]c3ccccc23)=Nc2ccccc21 | -5.14% (inactive)
C[N+](C)(C)CC(O)CC(=O)O (centres undefined) | -0.966% (inactive)
Nc1nc(F)nc2c1ncn2[C@@H]1O[C@H](CO)[C@@H](O)[C@@H]1O | -26.8% (inactive)
CS(=O)(=O)c1ccc(-c2cc(Br)sc2-c2ccc(F)cc2)cc1 | 22.9% (inactive) and 24.6% (inactive)
CC(C)[C@](O)(c1ccc2cc(OC(F)F)c(OC(F)F)cc2c1)c1cn[nH]n1 | 29.6% (inactive)
OCc1c[nH]c2ccccc12 | 2.87% (inactive) and 57.8% (inactive)
O=C(N[C@@H](CO)[C@H](O)c1ccc([N+](=O)[O-])cc1)C(Cl)Cl | 5.04% (inactive)
COc1ccc(C(C#N)C(C)C)cc1OC (centres undefined) | 21.3% (inactive)
CN[C@H](CNC(=O)N1CCC[C@@H]([C@@H](OCCNC(=O)OC)c2cccc(Cl)c2)C1)C[C@H]1CCCOC1 | 7.28% (inactive)
N#Cc1cc2c(OCC(O)CN3CCN(C(c4ccccc4)c4ccccc4)CC3)cccc2[nH]1 (centres undefined) | -30% (inactive)

Structure (SMILES) | activity change, negative = inhibition
CCCN(CCc1cccs1)[C@H]1CCc2c(O)cccc2C1 | 10.9% (inactive)
O=C(Nc1ccc(O)cc1)c1ccccc1O | 30.3% (inactive)
C=C1/C(=C\C=C2/CCC[C@]3(C)[C@@H]([C@H](C)/C=C/[C@H](C)C(C)(C)O)CC[C@@H]23)C[C@@H](O)C[C@@H]1O | 13.5% (inactive)
Nc1ccncc1N | -3.18% (inactive)
NC(=O)C(c1ccccc1)(c1ccc(F)cc1)c1ccc(F)cc1 | 1.76% (inactive)
CS(=O)(=O)c1ccc(-c2cnc(N)c(C(=O)Nc3ccccc3)n2)cc1 | -81.9% (active)
CCCCCCCCO | 2.72% (inactive)
Fc1ccc(C(c2ccccc2)(c2ccccc2F)n2ccnc2)cc1 (centres undefined) | -44.6% (inactive)
C=C1/C(=C\C=C2/CCC[C@]3(C)[C@@H]([C@H](C)/C=C/C=C/C(O)(CC)CC)CC[C@@H]23)C[C@@H](O)C[C@@H]1O | 17.9% (inactive)
O=C(O)c1ccc(-n2nc(-c3ccccc3O)nc2-c2ccccc2O)cc1 | -30% (inactive)
CCCC[C@@H](CC)COC(=O)C(C#N)=C(c1ccccc1)c1ccccc1 | -53.6% (inactive)
CCCCc1nc2cc(/C=C/C(=O)NO)ccc2n1CCN(CC)CC | -75.3% (active) and -94% (active)
CC1=C(/C=C/C(C)=C/C=C/C(C)=C/C=O)C(C)(C)CCC1 | 16.4% (inactive)
NCC(=O)N[C@@H](CCC(N)=O)C(=O)O (H-Gly-Gln-OH) | 6.58% (inactive)
Cc1ccc(-c2csc(NC(=O)c3ccccc3)n2)c(C)c1 | 73.8% (inactive)
Cc1ccc(C(=O)Nc2ccc(CN3CCN(C)CC3)c(C(F)(F)F)c2)cc1C#Cc1cnc2cccnn12 | -83% (active)
CCCCC1C(=O)N(c2ccccc2)N(c2ccccc2)C1=O | 10.6% (inactive) and 30.2% (inactive) and 17.8% (inactive)
C[N+]1(C)[C@@H]2CC(OC(=O)C(O)(c3cccs3)c3cccs3)C[C@H]1[C@@H]1O[C@@H]12 (some centres undefined) | 13.9% (inactive)
Cc1nc2ccc(CN(C)c3ccc(C(=O)N[C@@H](CCC(=O)O)C(=O)O)s3)cc2c(=O)[nH]1 | -4.51% (inactive)
c1ccc2c(c1)CCCc1cc(NCCN3CCOCC3)nnc1-2 | 12.2% (inactive)
CC1(C)CCC(c2ccc(Cl)cc2)=C(CN2CCN(c3ccc(C(=O)NS(=O)(=O)c4ccc(N[C@H](CCN5CCOCC5)CSc5ccccc5)c(S(=O)(=O)C(F)(F)F)c4)cc3)CC2)C1 | -89% (active)
COc1ccc(C2(O)CCC(N3CC[C@@H](NC(=O)CNC(=O)c4cccc(C(F)(F)F)c4)C3)CC2)cn1 (some centres undefined) | 4.89% (inactive)
COc1ccc(-c2coc3cc(O)ccc3c2=O)c(O)c1O | 2.93% (inactive)
